Reference: PMC11062922 (Nature Chemical Biology, 2023)
Read-outs that look alike come from different tables or passages of the source.

Tests used:
DAPK3 = test system: DAPK3; parameters: species or system human, MV4-11 + K-562 + COLO205 + SK-N-BE2 + OVCAR-8; details: read-out: apparent Kd; compound concentrations: 100 nM and 1000 nM (sheet 'Samples'), CATDS: 6.6145961365307402E-3; n = 1
PGK1 = test system: PGK1; parameters: species or system human, MV4-11 + K-562 + COLO205 + SK-N-BE2 + OVCAR-8; details: read-out: apparent Kd; compound concentrations: 100 nM and 1000 nM (sheet 'Samples'), CATDS: 0.13034020177251299; n = 1
TESK1 = test system: TESK1; parameters: species or system human, MV4-11 + K-562 + COLO205 + SK-N-BE2 + OVCAR-8; details: read-out: apparent Kd; compound concentrations: 100 nM and 1000 nM (sheet 'Samples'), CATDS: 1.6628532352141699E-2; n = 1
TUBB6 = test system: TUBB6; parameters: species or system human, MV4-11 + K-562 + COLO205 + SK-N-BE2 + OVCAR-8; details: read-out: apparent Kd; compound concentrations: 100 nM and 1000 nM (sheet 'Samples'), CATDS: 3.8955620012379099E-3; n = 1
CSNK2A2 = details: compound concentrations:3nM, 10nM, 30nM, 100nM, 300nM, 1000nM, 3000nM, 30000nM,R2:0.98972333089258602,slope:1.29833762231974,EC50 Standard Error, by the legend:Standard error of the EC50 estimation as provided by the drc package.
CSNK2B = details: compound concentrations:3nM, 10nM, 30nM, 100nM, 300nM, 1000nM, 3000nM, 30000nM,R2:0.92635600361285697,slope:3.98443256783656,EC50 Standard Error, by the legend:Standard error of the EC50 estimation as provided by the drc package.
EIF3J = details: compound concentrations:3nM, 10nM, 30nM, 100nM, 300nM, 1000nM, 3000nM, 30000nM,R2:0.88928942104591402,slope:1.5975809400026999,EC50 Standard Error, by the legend:Standard error of the EC50 estimation as provided by the drc package.
IRAK3 = details: compound concentrations:3nM, 10nM, 30nM, 100nM, 300nM, 1000nM, 3000nM, 30000nM,R2:0.92660925835613905,slope:0.92534849669637798,EC50 Standard Error, by the legend:Standard error of the EC50 estimation as provided by the drc package.
NQO2 = details: compound concentrations:3nM, 10nM, 30nM, 100nM, 300nM, 1000nM, 3000nM, 30000nM,R2:0.94793507341518402,slope:1.3847657393086299,EC50 Standard Error, by the legend:Standard error of the EC50 estimation as provided by the drc package.
GALK1 = test system: GALK1; parameters: species or system human, MV4-11 + K-562 + COLO205 + SK-N-BE2 + OVCAR-8; details: read-out: apparent Kd, compound concentrations: 100 nM and 1000 nM (sheet 'Samples'), n = 1
EIF2AK1 = test system: EIF2AK1; parameters: species or system human, MV4-11 + K-562 + COLO205 + SK-N-BE2 + OVCAR-8; details: read-out: apparent Kd, n = 1
PRKACG = test system: PRKACG; parameters: species or system human, MV4-11 + K-562 + COLO205 + SK-N-BE2 + OVCAR-8; details: read-out: apparent Kd, compound concentrations: 100 nM and 1000 nM (sheet 'Samples'), n = 1
CDC42 = test system: CDC42; parameters: species or system human, MV4-11 + K-562 + COLO205 + SK-N-BE2 + OVCAR-8; details: read-out: apparent Kd, n = 1
ADK = test system: ADK; parameters: species or system human, MV4-11 + K-562 + COLO205 + SK-N-BE2 + OVCAR-8; details: read-out: apparent Kd, compound concentrations: 100 nM and 1000 nM (sheet 'Samples'), n = 1
MCM5 = test system: MCM5; parameters: species or system human, MV4-11 + K-562 + COLO205 + SK-N-BE2 + OVCAR-8; details: read-out: apparent Kd, compound concentrations: 100 nM and 1000 nM (sheet 'Samples'), n = 1
PKM = test system: PKM; parameters: species or system human, MV4-11 + K-562 + COLO205 + SK-N-BE2 + OVCAR-8; details: read-out: apparent Kd, n = 1
MTHFD1 = test system: MTHFD1; parameters: species or system human, MV4-11 + K-562 + COLO205 + SK-N-BE2 + OVCAR-8; details: read-out: apparent Kd, compound concentrations: 100 nM and 1000 nM (sheet 'Samples'), n = 1
RAB5C = test system: RAB5C; parameters: species or system human, MV4-11 + K-562 + COLO205 + SK-N-BE2 + OVCAR-8; details: read-out: apparent Kd, n = 1
NNT = test system: NNT; parameters: species or system human, MV4-11 + K-562 + COLO205 + SK-N-BE2 + OVCAR-8; details: read-out: apparent Kd, compound concentrations: 100 nM and 1000 nM (sheet 'Samples'), n = 1
IARS = test system: IARS; parameters: species or system human, MV4-11 + K-562 + COLO205 + SK-N-BE2 + OVCAR-8; details: read-out: apparent Kd, compound concentrations: 100 nM and 1000 nM (sheet 'Samples'), n = 1
[1] = compound concentrations:100 nM and 1000 nM (sheet 'Samples')

O=C1N=C(NCCc2ccc(Cl)cc2)S/C1=C\c1ccc2ncccc2c1 [RO4498479-000]
potency estimated from few doses (DAPK3): 2.11 µM

COc1cccc2c(-c3ccncc3)c(-c3ccc(F)cc3)nn12 [GW468513X]
potency estimated from few doses (PGK1): 0.0623 µM

Cn1ncc2c(N)ncnc21 [SKF-18267]
potency estimated from few doses (TESK1): 0.136 µM | potency estimated from few doses (TUBB6): 1.43 µM

Entospletinib
EC50 (CSNK2A2): 1.31 µM | Kd (CSNK2A2; read-out: apparent Kd): 1.31 µM | EC50 (CSNK2B): 0.941 µM | Kd (CSNK2B; read-out: apparent Kd): 0.941 µM | EC50 (EIF3J): 1.61 µM | Kd (EIF3J; read-out: apparent Kd): 1.61 µM | EC50 (IRAK3): 4.71 µM | Kd (IRAK3; read-out: apparent Kd): 2.03 µM | EC50 (NQO2): 0.295 µM | Kd (NQO2; read-out: apparent Kd): 0.131 µM

CS(=O)(=O)Nc1cccc(-c2ccc3c(NC(=O)C4CC4)n[nH]c3c2)c1 [SB-742864]
potency estimated from few doses (GALK1; CATDS: 0.105390971488214): 1.82 µM

CCn1c(-c2nonc2N)nc2c(C#CC(C)(C)O)nc(O[C@@H](CN)c3ccccc3)cc21.O=C(O)C(F)(F)F [GSK1007102B]
potency estimated from few doses (EIF2AK1; [1]): 0.996 µM

Cc1ccccc1-n1ncc(C(=O)c2ccccc2)c1N [RO1151248-000]
potency estimated from few doses (PRKACG; CATDS: 2.9121921896178699E-2): 0.613 µM

CC(C)Nc1cc(-c2ccc3c(N)n[nH]c3c2)nc(N)n1 [GSK2221681A]
potency estimated from few doses (CDC42; [1]): 1.53 µM

O=C1N=C(NCc2cccs2)O/C1=C\c1ccc2ncccc2c1 [RO4624208-000]
potency estimated from few doses (ADK; CATDS: 4.98118638137824E-2): 1.39 µM

COc1cc(Nc2nccc(-c3cnn4ncccc34)n2)cc(OC)c1 [GW801372X]
potency estimated from few doses (MCM5; CATDS: 1.9115246172466901E-2): 1.39 µM

COc1cc(Nc2nccc(N3CCC(NC(=O)c4cccc(NC(C)=O)c4)C3)n2)cc(OC)c1OC (stereo not drawn) [GSK1379754A]
potency estimated from few doses (PKM; compound concentrations: 100 nM and 1000 nM (sheet 'Samples'), CATDS: 8.1586836054847095E-2): 1.9 µM

Cl.Cl.NC(CNC(=O)c1cc(Br)c(-c2ccnc3[nH]ccc23)s1)c1ccccc1.NC(CNC(=O)c1cc(Br)c(-c2ccnc3[nH]ccc23)s1)c1ccccc1 (stereo not drawn) [GSK1322949A]
potency estimated from few doses (CDC42; compound concentrations: 100 nM and 1000 nM (sheet 'Samples'), CATDS: 2.9749426965709602E-2): 1.24 µM | potency estimated from few doses (GALK1; CATDS: 2.6759379349231501E-2): 1.6 µM | potency estimated from few doses (MCM5; CATDS: 2.5853375360702799E-2): 1.76 µM | potency estimated from few doses (MTHFD1; CATDS: 2.96394051410106E-2): 1.25 µM | potency estimated from few doses (RAB5C; compound concentrations: 100 nM and 1000 nM (sheet 'Samples'), CATDS: 2.6344655895194399E-2): 1.67 µM

CCn1c(-c2cccnc2O)nc2cnccc21 [SB-736715]
potency estimated from few doses (EIF2AK1; compound concentrations: 100 nM and 1000 nM (sheet 'Samples'), CATDS: 1.2624621535744099E-2): 1.92 µM

COc1ccc(-c2cc3c(N)ncnc3o2)cc1 [GW642138X]
potency estimated from few doses (NNT; CATDS: 0.135417913174183): 1.07 µM

O=C1N=C(NCc2c(Cl)cccc2Cl)S/C1=C\c1ccc2ncccc2c1 [RO4600445-000]
potency estimated from few doses (ADK; CATDS: 0.24369856841726101): 1.35 µM

O=C(O)C(F)(F)F.O=c1[nH]ccc2nc(N[C@@H]3CCNC3)nc(Nc3ccc4c(c3)S(=O)(=O)CC4)c12 [GSK2181306A]
potency estimated from few doses (IARS; CATDS: 8.0761213761314007E-3): 1.86 µM

CCN(CC)Cc1ccc(Nc2nccc(-c3cnn4ncccc34)n2)cc1 [GW780056X]
potency estimated from few doses (MTHFD1; CATDS: 2.2377842490129501E-2): 0.921 µM

Cl.Cl.NCC(NCc1ccc(-c2ccnc3[nH]ccc23)s1)c1ccccc1.NCC(NCc1ccc(-c2ccnc3[nH]ccc23)s1)c1ccccc1 (stereo not drawn) [GSK1321565A]
potency estimated from few doses (PKM; [1]): 2.05 µM

Nc1nc(-c2ccc3c(N)n[nH]c3c2)cc(N2CCCC(NC(=O)c3ccccc3)C2)n1 (stereo not drawn) [GSK2286775B]
potency estimated from few doses (RAB5C; [1]): 1.52 µM

NS(=O)(=O)c1ccc(N/N=C2\C(=O)Nc3ccc4ncccc4c32)cc1 [GW305178X]
potency estimated from few doses (PRKACG; CATDS: 4.9106390332169098E-2): 1.03 µM

Cl.Nc1nc(-c2ccc3c(c2)C(=Cc2cc(Br)c(O)c(Br)c2)C(=O)N3)cs1 [GW407323A]
potency estimated from few doses (NNT; CATDS: 3.26521392467971E-2): 0.987 µM

COc1ccc(Nc2nccc(NCCNC(=O)Nc3cc(C)ccc3C)n2)cc1 [GSK1379899A]
potency estimated from few doses (IARS; CATDS: 4.14736343029877E-2): 1.92 µM
